The results in this text go back to PubChem BioAssay (NCATS).

Experiment [1] can be described thus: qHTS assay for small molecule agonists of the antioxidant response element (ARE) signaling pathway (AID 651741; active means well fitted activation curve with a large enough effect in the signal ratio; the % refers to the signal ratio; further: potency means the concentration at half of the fitted maximal effect; on activation: % of control where 0% means no effect). Put shortly:
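Beta-lactamase reporter under ARE control in HepG2 cells, 2,000 per well, was induced by 16 h compound treatment at 37 C. Read-out was fluorescence from LiveBLAzer B/G FRET substrate after 2 h at room temperature.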

Experiment [2] is described as follows: qHTS assay for small molecule activators of the p53 signaling pathway (AID 651743; active means well fitted activation curve with a large enough effect in the signal ratio, not every such curve was filed as active; the % refers to the signal ratio; further: potency means the concentration at half of the fitted maximal effect; on activation: % of control where 0% means no effect). To be noted: HCT-116 p53RE-bla, beta-lactamase FRET ratio, 16 h; activation: stronger effect = higher value. The essentials: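 After 16 hours compound treatment at 37 C, HCT-116 cells stably expressing p53RE-driven beta-lactamase were loaded with LiveBLAzer B/G FRET substrate for 2 hours at room temperature. Fluorescence intensity served as the p53 activation read-out.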
For orientation: Quantitative high-throughput screening tests each substance at several concentrations.

Experiment [3] in a line: qHTS assay for small molecule activators of the nuclear factor-kappa B (NF-kB) signaling pathway (AID 651749; active means well fitted activation curve with a large enough effect in the signal ratio; the % refers to the signal ratio; further: % of control where 0% means no effect). The settings on record: NF-kB-bla ME-180 cells, beta-lactamase FRET ratio, 16 h; stronger effect = higher value. Put shortly:
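Activation measured after 16 hr compound treatment at 37C, 5% CO2, of 2,000 ME-180 cells/well stably expressing an NF-kB response element–driven beta-lactamase reporter, via FRET-disruption fluorescence.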

In experiment [4] the target is Tumor necrosis factor (Homo sapiens) (UniProt P01375). Nature of the experiment: qHTS assay to identify small molecules that stimulate Tumor Necrosis Factor-alpha (TNF-alpha) secretion (AID 651757; active means well fitted curve in the direction sought with a large enough effect in the signal ratio; the % refers to the signal ratio; further: 0% is about no effect). Put shortly:
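Secreted TNF-alpha quantified by TR-FRET sandwich of two labeled anti-TNF-alpha antibodies, incubated 3 hr at room temperature. Preceded by 17 hr, 37 C compound treatment of THP-1 cells at 3000 cells/well.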

A short description of experiment [5]: qHTS assay to identify small molecules that stimulate interleukin-8 (IL-8) secretion (AID 651758; active means well fitted activation curve with a large enough effect in the signal ratio; the % refers to the signal ratio; further: 0% is about no effect). Put shortly:
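Secreted IL-8 measured homogeneously by TR-FRET (two labelled anti-IL-8 antibodies, 1-3 h at room temperature) after a 16 h, 37 C compound treatment of THP-1 cells at 2000 cells/well.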

A short description of experiment [6]: qHTS assay for environmental chemicals that activate the Aryl hydrocarbon Receptor (AhR) signaling pathway (AID 651777). Further: % of control where 0% means no effect; nearly all actives have a fitted effect of over 15% in size. The settings on record: 1A2-DRE human hepatoma cells, luciferase, 24 h; activation: stronger effect = higher value. The essentials:
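1A2-DRE human hepatoma reporter line; 1,200 cells/well; cmpd or DMSO 24 h, 37 C/5% CO2; One-Glo 30 min RT; luciferase lum.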

Experiment [7] addresses Peroxisome proliferator-activated receptor alpha (Homo sapiens) (UniProt Q07869). The experiment is described as follows: qHTS assay for small molecule agonists of the peroxisome proliferator-activated receptor alpha (PPARalpha) signaling pathway (AID 651778). Further: % of control where 0% means no effect. To be noted: PathHunter PPARalpha complementation, chemiluminescence, 6 h; stronger effect = higher value. The essentials: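 Chemiluminescence from complemented enzyme reported PPARalpha activation in cells after 6 hr of compound treatment at 37 C. The detection reagent was incubated for 60 min at room temperature, and compounds were scored as agonists.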

For experiment [8], the target named is Nuclear receptor ROR-gamma (Homo sapiens) (UniProt P51449). The experiment is described as follows: qHTS assay for small molecule antagonists of the retinoid-related orphan receptor gamma (ROR-gamma) signaling pathway (AID 651802). Further: nearly all actives have a fitted effect of over 60% in size. Further: potency means the concentration at half of the fitted maximal effect. The essentials: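 Luminescence (One-Glo, 30 min RT) measured 16 h after compound addition and doxycycline induction at 37C. Reporter: RORE-luciferase under TET-inducible ROR-gamma in CHO cells.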
Chain of Nuclear receptor ROR-gamma (Homo sapiens) (P51449 whole entry, looked up): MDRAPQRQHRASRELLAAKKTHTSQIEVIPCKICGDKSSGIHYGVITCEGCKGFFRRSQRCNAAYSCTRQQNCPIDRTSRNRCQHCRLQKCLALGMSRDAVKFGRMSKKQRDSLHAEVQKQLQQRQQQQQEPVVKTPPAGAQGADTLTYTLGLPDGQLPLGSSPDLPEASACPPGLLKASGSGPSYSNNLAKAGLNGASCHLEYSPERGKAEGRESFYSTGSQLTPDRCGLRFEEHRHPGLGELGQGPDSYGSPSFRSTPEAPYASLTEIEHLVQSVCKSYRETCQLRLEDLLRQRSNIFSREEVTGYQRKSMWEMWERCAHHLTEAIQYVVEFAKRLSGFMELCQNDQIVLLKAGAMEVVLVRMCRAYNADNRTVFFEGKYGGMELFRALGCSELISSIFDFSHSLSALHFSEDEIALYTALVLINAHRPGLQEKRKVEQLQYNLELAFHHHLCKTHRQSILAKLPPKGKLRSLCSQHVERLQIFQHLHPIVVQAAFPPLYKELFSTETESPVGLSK

A short description of experiment [9]: qHTS assay for small molecule disruptors of the mitochondrial membrane potential - 1 hr assay (AID 651754; calls by dose curve; further: nearly all actives have a fitted effect of over 35% in size; further: potency means the concentration at half of the fitted maximal effect). The essentials: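 Mitochondrial potential in living HepG2 cells after 1 hr compound treatment at 37C was read with Mito-MPS dye added for a further 30 min. Red aggregate and green monomer fluorescence were measured; loss of potential leaves dye as cytoplasmic monomers.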

Experiment [10] is described as follows: qHTS assay for small molecule disruptors of the mitochondrial membrane potential - 5 hr assay (AID 651755; calls by dose curve; further: nearly all actives have a fitted effect of over 40% in size; further: potency means the concentration at half of the fitted maximal effect). The essentials:
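Membrane-potential dye readout: red aggregate (540 ex/590 em) versus green monomer (490 ex/535 em) fluorescence after 30 min dye loading, following 5 hr compound exposure at 37C of overnight-plated HepG2 cells.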

Experiment [11] in a line: Cell Proliferation Assay against the TMD8 Cell Line (AID 651645).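 Further: cells exposed to compound for 48 h before reading.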 The settings on record: TMD8 DLBCL cell line proliferation/viability; at 46.1 µM (top of the series). Put shortly: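 TMD8 ABC DLBCL cells, 500 per well in phenol red-free RPMI with 5% FBS, were treated with compound by pin transfer and incubated 48 hours at 37C, 5% CO2. Viability was read by CellTiter-Glo luminescence, normalised to DMSO (100%) and 9.2 uM bortezomib (0%).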

A short description of experiment [12]: Cell Proliferation Assay against the HBL1 Cell Line (AID 651646).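 Further: cells exposed to compound for 48 h before reading.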 The settings on record: HBL1 DLBCL cells; at 46.1 µM (top of the series). Put shortly: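 CellTiter-Glo luminescence after 48 h compound exposure at 37C gives percent activity, with DMSO as 100% and 9.2 uM bortezomib final as 0%. Cells: 500 log-phase HBL1 per well, RPMI plus 5% FBS.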
A short description of experiment [13]: Cell Proliferation Assay against the TMD8 Cell Line (Caspase readout at 16 hrs) (AID 651712). Further: potency means the concentration at half of the fitted maximal effect. To be noted: TMD8 lymphoma cells, caspase activation luminescence. Put shortly: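 Caspase-Glo luminescence measured apoptosis after a 16 h, 37 C compound exposure of TMD8 cells (500 cells/well, 5% FBS RPMI). DMSO set 0% and bortezomib at 9.2 uM final set 100% activity.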

The nature of experiment [14]: Cell Proliferation Assay against the TMD8 Cell Line (Caspase readout at 8 hrs) (AID 651713). Further: potency means the concentration at half of the fitted maximal effect. To be noted: TMD8 lymphoma cells, caspase activation luminescence. The essentials: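 Apoptosis read-out: Caspase-Glo luminescence after 8 h compound exposure of TMD8 lymphoma cells at 37C, 5% CO2. Signals were normalized as percent activity between DMSO and bortezomib (9.2 uM final) controls.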

Experiment [15] concerns the target Tyrosine-protein kinase Yes (Homo sapiens) (UniProt P07947). Nature of the experiment: qHTS for small molecule inhibitors of Yes1 kinase: Primary Screen (AID 686947).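 Further: plate controls were DMSO with enzyme for no effect and no-enzyme DMSO wells for full effect; nearly all actives have a fitted effect of over 60% in size.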 The essentials:
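ADP-Glo luminescence reports ADP formed by 4 nM Yes1 phosphorylating poly(E4Y) (0.3 mg/mL) with 0.1 mM ATP for 60 min at room temperature, following 20 min compound preincubation; normalised between DMSO wells with and without enzyme.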

Experiment [16] in a line: qHTS for small molecule inhibitors of Yes1 kinase: Counter Assay (AID 686950).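 Further: no kinase present so only ADP-Glo detection of a fixed ADP amount is tested; luminescence from ADP-Glo reporting ADP in a fixed ATP and ADP mixture; 0% = DMSO wells with ATP plus ADP and -100% = ATP-only wells without ADP.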 Put shortly: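 ADP-Glo luminescence read after a 60 min room-temperature incubation of compound with an ATP/ADP mix (0.08 mM/0.02 mM) and no kinase, following a 20 min compound preincubation. Signal scaled between ATP+ADP (max) and 0.1 mM ATP-only (min) wells; Tris pH 7.5, Mg2+, DTT.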

“And” between values parts separate entries of the source, which are not always exact repeats. Equal entries are not always repeated. Records with an inconclusive call do not appear. The source made the active and inactive calls. Unless noted, the call rests on the fitted dose curve; in most records, active means well fitted curve in the direction sought with a large enough effect; inconclusive means small, poorly fitted or top-dose-only effect, or another doubt; inactive means no such curve, though single readings can be large; an effect the other way counts as inactive or inconclusive.

Chain of Tumor necrosis factor (Homo sapiens) (P01375 whole entry, looked up): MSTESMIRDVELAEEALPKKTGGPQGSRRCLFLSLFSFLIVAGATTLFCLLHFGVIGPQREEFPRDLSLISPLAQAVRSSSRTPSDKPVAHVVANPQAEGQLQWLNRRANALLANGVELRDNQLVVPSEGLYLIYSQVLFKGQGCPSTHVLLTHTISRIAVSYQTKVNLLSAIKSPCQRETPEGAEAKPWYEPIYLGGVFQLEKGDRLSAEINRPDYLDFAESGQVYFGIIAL
Chain of Peroxisome proliferator-activated receptor alpha (Homo sapiens) (Q07869 whole entry, looked up): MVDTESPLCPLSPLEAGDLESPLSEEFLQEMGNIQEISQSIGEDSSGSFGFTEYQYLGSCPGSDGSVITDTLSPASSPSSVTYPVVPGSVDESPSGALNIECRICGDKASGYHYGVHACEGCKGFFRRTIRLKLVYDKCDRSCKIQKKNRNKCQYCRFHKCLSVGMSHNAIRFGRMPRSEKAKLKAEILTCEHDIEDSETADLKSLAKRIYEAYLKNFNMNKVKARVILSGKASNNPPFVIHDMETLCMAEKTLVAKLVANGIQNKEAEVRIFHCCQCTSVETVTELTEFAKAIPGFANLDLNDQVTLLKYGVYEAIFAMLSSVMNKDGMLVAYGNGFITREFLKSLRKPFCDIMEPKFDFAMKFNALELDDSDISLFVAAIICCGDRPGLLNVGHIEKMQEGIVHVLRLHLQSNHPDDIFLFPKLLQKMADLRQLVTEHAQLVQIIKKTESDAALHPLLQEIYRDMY
Chain of Tyrosine-protein kinase Yes (Homo sapiens) (P07947 whole entry, looked up): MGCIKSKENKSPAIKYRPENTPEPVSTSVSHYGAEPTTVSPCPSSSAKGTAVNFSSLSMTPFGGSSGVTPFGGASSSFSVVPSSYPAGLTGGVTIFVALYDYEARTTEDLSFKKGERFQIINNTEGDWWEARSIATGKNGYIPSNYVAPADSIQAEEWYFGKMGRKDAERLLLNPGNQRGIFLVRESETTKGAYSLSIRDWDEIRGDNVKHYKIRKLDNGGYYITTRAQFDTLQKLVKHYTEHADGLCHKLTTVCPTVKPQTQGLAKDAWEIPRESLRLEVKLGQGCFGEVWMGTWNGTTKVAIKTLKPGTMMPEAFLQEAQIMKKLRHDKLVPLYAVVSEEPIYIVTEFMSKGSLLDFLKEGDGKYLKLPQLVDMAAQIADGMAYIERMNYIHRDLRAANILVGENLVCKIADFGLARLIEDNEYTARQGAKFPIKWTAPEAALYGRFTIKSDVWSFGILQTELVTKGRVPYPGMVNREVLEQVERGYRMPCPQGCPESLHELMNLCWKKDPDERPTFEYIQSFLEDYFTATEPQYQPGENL

For the molecule `CC(C)C(C)(C)C(C)(C)C(C)(C)S`, the Potency entry in experiment [1] and in [8] was “inactive” in each case. Besides, the activation in experiment [2] was 1.86% (inactive) and -1.44% (inactive); in experiment [3], -1.05% (inactive) and -0.196% (inactive); in [6] it was 1.1% (inactive) and 1.7% (inactive). The result in [4] and in experiment [5] was inactive. In [7], the max response is -3.79% (inactive) and -2.56% (inactive).
For `OCCOCCN1CCN(C(c2ccccc2)c2ccc(Cl)cc2)CC1` (stereo not given), the Potency entry in experiment [1] was “inactive”. The activation in experiment [2] was -1.54% (inactive). Further, in experiment [7], the max response was -2.06% (inactive).
For the molecule `CC(C)(C)c1ccc(O)c(O)c1`, the Potency in [1] was 37.6 µM (active) and 48.6 µM (active); in experiment [9], 37.6 µM (active); in experiment [8], 59.6 µM (active). In addition, the activation in experiment [2] was 2.58% (inactive) and -2.7% (inactive); in experiment [3] it was -0.887% (inactive) and -1.66% (inactive); in [6] it was 7.39% (inactive) and 2.07% (inactive). The outcome in experiment [4] was inactive. Further, in experiment [7], the max response was 11.7% (inactive) and 0.802% (inactive).
For the molecule `Brc1ccccc1-c1ccccc1`, the Potency result in experiment [1], in [9] and in experiment [10] was “inactive” each time. Further, the values for the activation in experiment [2] and in experiment [3] were 0.157% (inactive) and -0.27% (inactive), respectively. Moreover, the molecule was called inactive in experiment [4] and in experiment [5]. Moreover, in [7], the max response is -0.0593% (inactive).
`Cc1cc(C(C)(C)C)c(O)c(C(C)(C)C)c1`: in [1], the Potency entry was “inactive”. Besides, the activation in [2] is -3.94% (inactive) and -1.07% (inactive); in experiment [3], -0.477% (inactive); in experiment [6] it was 0.771% (inactive) and -0.0452% (inactive). Moreover, the result in [4] was inactive. The max response in [7] is 0.589% (inactive).
In the case of `Nc1ccc(O)cc1`, the Potency in experiment [1] was 26.6 µM (active). Further, in experiment [7], the max response is -0.783% (inactive).
Turning to `Nc1cccc2c(N)cccc12`, the activation was -3.42% (inactive) and 1.45% (inactive) in experiment [2]; -0.416% (inactive) and 0.0033% (inactive) in experiment [3]. Moreover, the max response in [7] is -0.422% (inactive) and -2.29% (inactive).
With `O=C(Oc1ccccc1)c1ccccc1O`, the Potency result in [1] and in experiment [8] was “inactive” in each case. Also, the molecule was classed as inactive in experiment [4]. For the same molecule, the activation in [6] is -0.0038% (inactive) and 1.61% (inactive). Besides, in experiment [7], the max response is 7.82% (inactive) and -2.96% (inactive).
In the case of `COc1cc(C=O)ccc1O`, the activation was -5.16% (inactive) and -4.75% (inactive) in experiment [2]; -1.8% (inactive) and -1.55% (inactive) in [3]; 2.04% (inactive) and 0.0367% (inactive) in experiment [6]. For the same molecule, in experiment [7], the max response was -1.16% (inactive) and -2.1% (inactive). In addition, the Potency result in experiment [8] was “inactive”.
On to `COC(=O)c1c(Cl)c(Cl)c(C(=O)OC)c(Cl)c1Cl`, for which, in [1], the Potency is 54.5 µM (active). In addition, the activation in [2] is 1.22% (inactive); in [3], 0.623% (inactive); in experiment [6], 0.102% (inactive). In addition, the max response in [7] is -0.617% (inactive).
Take `CC(C)(c1ccc(O)cc1)c1ccc(O)cc1`: the activation in experiment [2] is -1.88% (inactive) and -5.31% (inactive) and -3.08% (inactive); in experiment [3] it was -0.409% (inactive) and -2.36% (inactive) and -2.41% (inactive); in experiment [6], 3.05% (inactive) and 4.15% (inactive) and 3.72% (inactive). In experiment [4], the outcome was inactive. The max response in [7] is -6.65% (inactive) and -3.38% (inactive) and -3.11% (inactive).
On to `Cc1ccc(O)cc1`, for which the results for the activation in experiment [2] and in experiment [3] were -3.91% (inactive) and -0.225% (inactive), respectively. Further, the Potency result in [9] and in experiment [10] was “inactive” each time. Besides, the result in experiment [4] was inactive. In addition, the max response in experiment [7] is -0.0678% (inactive).
Consider `O=C(NO)c1ccccc1`, for which the activation in experiment [2] was 3.57% (inactive); in experiment [3] it was 0.132% (inactive); in experiment [6] it was -0.612% (inactive). Also, the molecule was called inactive in experiment [4] and in experiment [5]. Moreover, the max response in experiment [7] is -0.429% (inactive). The Potency entry in [8] was “inactive”.
Consider `Nc1c2ccccc2nc2ccccc12`, for which the Potency was 10.6 µM (active) in experiment [1], 11.2 µM (active) in experiment [2], 9.44 µM (active) in experiment [9] and 15 µM (active) in experiment [10]. Further, the max response in experiment [7] is -4.95% (inactive).
Turning to `OCc1c[nH]c2ccccc12`, the Potency in experiment [1] was 66.8 µM (active). The activation in [2] is -1.58% (inactive); in [3], -1.28% (inactive); in experiment [6] it was 2.25% (inactive). Also, the Potency result in experiment [9] and in experiment [10] was “inactive” each time. In experiment [4], the call was inactive. Moreover, the max response in experiment [7] was -6.59% (inactive).
Take `C[C@@H](O[C@H]1OCCN(Cc2n[nH]c(=O)[nH]2)[C@H]1c1ccc(F)cc1)c1cc(C(F)(F)F)cc(C(F)(F)F)c1`: the viability (% of control) in experiment [11] was 8.07%. Also, the viability, percent of control in experiment [12] came to 8.93%. Also, the Potency in experiment [13] was 11.8 µM (active); in experiment [14], 33.2 µM (active). The Potency result in experiment [15] is “inactive”. In addition, in experiment [16], the molecule was classed as inactive.
